The full list was thinned out, with hits kept by preference.
Sm TGR block = blocks Schistosoma mansoni thioredoxin glutathione reductase; Q962Y6; purified TGR, DTNB reduction, TNB absorbance 405 nm; Potency, µM (top dose mostly 114 µM), for the others: at the top dose activity change, negative = inhibition, usual class: inhibitors; 3% of 360,000 active; further: potency means the concentration at half of the fitted maximal effect; on the % scale 0 is the no-effect control and ±100 the full control effect; nearly all actives have a fitted effect of over 60% in size
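Kinetic colorimetric format: TGR-catalysed, NADPH-driven DTNB reduction monitored via TNB absorbance. Enzyme dispensed at 20 nM; compound exposure 15 min at room temperature before reaction start.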
Cycloheximide cs = affects cycloheximide protein synthesis inhibition readout, counter-screen; cell reporter, cycloheximide protein synthesis inhibition counterscreen; max response, %; 12% of 300,000 active; AID 2314; in the data active means max response mostly above about 13%, no sharp cut-off; inactive means mostly below about 14%; further: read at 38.3 µM for the half of the compounds with a filed dose; 0% is about no effect
Giardia FBPA inh = Giardia lamblia aldolase inhibition; purified Giardia FBPA; 0.71% of 290,000 active; Potency, µM (highest dose often 59.6 µM), without a hit: top-dose activity, negative = inhibition, actives largely listed as inhibitors; A8B2U2; further: potency means the concentration at half of the fitted maximal effect; on the % scale 0 is the no-effect control and ±100 the full control effect; nearly all actives have a fitted effect of over 55% in size
Target sequence (A8B2U2 whole entry, looked up): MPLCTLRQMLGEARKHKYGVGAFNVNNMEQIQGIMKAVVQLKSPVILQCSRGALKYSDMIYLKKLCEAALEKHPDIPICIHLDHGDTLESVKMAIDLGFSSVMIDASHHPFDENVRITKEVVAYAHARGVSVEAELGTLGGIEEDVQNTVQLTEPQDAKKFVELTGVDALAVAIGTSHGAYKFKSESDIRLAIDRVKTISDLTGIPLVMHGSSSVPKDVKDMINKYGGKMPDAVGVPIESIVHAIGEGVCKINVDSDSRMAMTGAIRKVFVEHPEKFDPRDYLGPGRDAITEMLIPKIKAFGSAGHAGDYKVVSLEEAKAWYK
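Giardia FBPA (40 nM reagent) was preincubated 10 min at RT with compound (up to 57.5 uM final), then substrate plus GAPDH/TPI/NAD/arsenate coupling system with diaphorase/resazurin was added; resorufin fluorescence (525/598 nm) was read after 20 min.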
TbPYK inhibitor = blocks Trypanosoma brucei pyruvate kinase; Q57TT1; TbPYK enzyme, Kinase-Glo Plus ATP luminescence, 45 min; Potency, µM (titrated, usually from 76.8 µM), without a hit: at the highest dose activity, negative = inhibition, hits mostly inhibitors; 0.12% of 410,000 active; further: potency means the concentration at half of the fitted maximal effect; on the % scale 0 is the no-effect control and ±100 the full control effect; nearly all actives have a fitted effect of over 50% in size
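In this concentration-response screen, enzyme-free wells defined baseline while DMSO plates tracked drift. Each reaction combined TbPYK, substrate, compound and 130 uM ADP for 45 min at room temperature. Kinase-Glo Plus luminescence gave the signal.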
Shiga inhibitor = blocks Shiga toxin action in Vero cells. Vero cells, Shiga toxin protein synthesis inhibition reporter. inhibition, % at 38.7 µM. 9.2% of 290,000 active. AID 2315; in the data active means inhibition mostly above about 28%, no sharp cut-off; inactive means mostly below about 43%; further: 0% is about no effect
LmPK inhibitor = LmPK (Leishmania mexicana) enzyme inhibition | Q27686 | purified LmPK, Kinase-Glo ATP luminescence, 1 h | Potency, µM (series often up to 57.5 µM), inactives show at the highest dose activity change, negative = inhibition, usual class: inhibitors | AID 1721 | 0.37% of 290,000 active; further: potency means the concentration at half of the fitted maximal effect; on the % scale 0 is the no-effect control and ±100 the full control effect
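Kinase-Glo luminescence read after 1 h RT reaction of 0.1 nM LmPK with 0.5 mM PEP and 0.1 mM ADP. Activity scaled between uninhibited and enzyme-free controls.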
Starred values were filed as active, the others as inactive; ? = inconclusive; nt = no result given; [ ] = remark or other dose. Unless noted, the call rests on the fitted dose curve; in most records, active means well fitted curve in the direction sought with a large enough effect; inconclusive means small, poorly fitted or top-dose-only effect, or another doubt; inactive means no such curve, though single readings can be large; an effect the other way counts as inactive or inconclusive.

SMILES	Sm TGR block	Cycloheximide cs	Giardia FBPA inh	TbPYK inhibitor	Shiga inhibitor	LmPK inhibitor
O=C1OC(c2cccs2)=N/C1=C\c1ccc(-c2ccccc2Cl)o1	?	0	12%	3%	-2	-1%
CC(=O)Nc1ccc(S(=O)(=O)Nc2nnc(C)s2)cc1	nt	nt	nt	2%	nt	nt
O=C(O)CN(CCOCCOCCN(CC(=O)O)CC(=O)O)CC(=O)O	nt	nt	?	-7%	nt	nt
CC(C)n1c(SCC(=O)NCc2ccco2)nnc1C1CC1	18µM*	-2	-8%	1%	18	-5%
CN1CCN(C2CC(=O)N(c3ccc4c(c3)OCCO4)C2=O)CC1 (configuration not stated)	-5%	34*	-14%	5%	54	6%
CCCC(=O)c1c[nH]c(C(=O)NCCc2ccccn2)c1	0%	16*	6%	3%	40	2%
CCN(Cc1ccc2c(c1)OCCO2)C(=O)CN1C(=O)NC2(CCc3ccccc32)C1=O (configuration not stated)	-4%	nt	nt	-12%	nt	nt
N#CCN(N=Nc1ccccc1)c1ccccc1	5%	38*	5%	-5%	71*	3%
COc1cccc2c1nc(C)c1cc(C)oc12	4%	36*	3%	4%	40	4%
CCOC(=O)c1ccc(-c2cccc(C(F)(F)F)c2)nc1C	8%	17*	-11%	2%	37	0%
CNC(=O)C1CCC(Cn2c(=O)c3sccc3n(CC(=O)NCc3ccc(F)cc3)c2=O)CC1 (configuration not stated)	2%	nt	nt	1%	nt	nt
Cc1ncsc1CCOC(=O)c1ccc(Cl)cc1	nt	35*	-10%	-16%	69*	-1%
O=C(Cc1ccc(Cl)cc1)OCc1nnc(-c2ccccc2)o1	0%	-1	1%	-4%	-9	-2%
C/C(=N\Nc1nc(C(C)(C)C)cs1)c1ccccc1	-12%	57*	-9%	7%	135*	-3%
O=C(Nc1cccc(C(=O)O)c1)Nc1ccc2c(c1)OCO2	-4%	30*	-4%	-16%	36*	-7%
Cc1cccc(CSC2=NN3CCCC(=O)N=C3S2)c1	0%	43*	3%	0%	56*	-5%
Nc1c2ccccc2nc2c(O)cccc12	nt	nt	0%[21.7 µM]	nt	nt	nt
COc1ccc(S(=O)(=O)NCc2ccccn2)cc1C	nt	nt	nt	-6%	nt	nt
Cn1nc(C(=O)OCC(=O)NCCc2ccccc2)c2ccccc2c1=O	9%	27*	nt	-6%	7	0%
Cc1ccc(C(=O)NNC(=O)c2ccccc2)cc1S(=O)(=O)N1CCCCC1	0%	nt	nt	-3%	nt	nt
COc1ccc(OC)c(-c2csc(NC(=O)C3COc4ccccc4O3)n2)c1 (configuration not stated)	-2%	-3	-7%	-9%	-8	3%
COc1cc(F)ccc1-c1cc(C(=O)Nc2ccc(NC(C)=O)cc2)[nH]n1	nt	nt	nt	1%	nt	nt
Cc1ccc(C(=O)Nc2cccc3[nH]c(C(F)(F)F)nc23)cc1	0%	3	?	5%	22	-6%
COc1cc2c(cc1OC)C(c1ccc(-c3cc(Cl)ccc3Cl)o1)=NCC2	-4%	4	-6%	-5%	17	0%
Cc1cc2ccccn2c1C(=O)Nc1ccc(Cl)cc1	8%	18*	-3%	1%	73*	1%
SMILES	Sm TGR block	Cycloheximide cs	Giardia FBPA inh	TbPYK inhibitor	Shiga inhibitor	LmPK inhibitor
COc1ccc(Nc2nc(N)nc(CSc3nccc(C)n3)n2)cc1	8%	16*	-1%	-1%	76*	0%
C=CCNc1nnc(SC2CC(=O)N(c3ccc(OCCC)cc3)C2=O)s1 (configuration not stated)	4µM*	-3	-20%	-19%	16	10%
CO/N=C/CC(=O)c1cnc(-c2ccccc2)s1	-1%	19*	-19%	2%	40	7%
Cn1nc(C(=O)OCC(=O)NCc2ccc(Cl)cc2)c2ccccc2c1=O	nt	nt	nt	-9%	nt	nt
S=C(NCc1ccco1)Nc1ccc(Br)cn1	?	11*	-3%	-6%	19	-3%
CCC(Cc1ccccc1)NC(=O)c1ccc2nc(N3CCC(C)CC3)sc2c1 (configuration not stated)	4%	nt	nt	-5%	nt	nt
O=C1CC(N2CCN(c3ccccc3)CC2)C(=O)N1c1ccc2c(c1)OCCO2 (configuration not stated)	-22%	1	-5%	-1%	-6	-1%
Cc1cc(C)c2nc(NC(=O)[C@@H](NC(=O)c3cccc(S(=O)(=O)N4CCOCC4)c3)C(C)C)sc2c1	-8%	32*	1%	1%	64*	2%
c1ccc2[nH]c(CSc3ncnc4c3oc3ccccc34)nc2c1	-19%	16*	0%	7%	62*	1%
Cc1cc(C(=O)Cn2cnc3cc(F)ccc3c2=O)c(C)n1C1CC1	nt	nt	nt	-8%	nt	nt
CC(C)c1ccc2c(c1)[C@H]1OCC[C@H]1[C@@H](c1cccs1)N2	0%	70*	-7%	-8%	59*	2%
C/C(=N\NC(=O)c1ccccc1F)c1cccc(NC(=O)c2ccccc2)c1	15%	24*	nt	-2%	52*	-4%
CC(=O)OCCCNc1cc(Sc2ccc(Cl)cc2)c2nonc2c1[N+](=O)[O-]	3.2µM*	7	?	-5%	-6	-1%
COc1ccccc1-n1c(SCC(=O)N(C)C)nnc1-c1ccco1	nt	nt	nt	3%	nt	nt
C/C=C/C=C\C(=O)Nc1cccc(C2=NOC3(C2)C[C@H](C(N)=O)N(C(=O)CC#N)C3)c1 (some centres not stated)	2µM*	-3	-20%	-15%	-7	7%
Cc1ccc(C(=O)NC2=NCCS2)cc1Cl	14%	38*	5%	-1%	44*	-5%
Cc1noc(C)c1-c1nccc(Nc2ccc(F)cc2)n1	nt	nt	4%	nt	nt	nt
NC(=O)C1CC2(NC(=O)NC2=O)c2cc(F)ccc2O1 (configuration not stated)	nt	nt	nt	1%	nt	nt
CC1Oc2ccccc2C(=O)N(CC(=O)c2ccc3c(c2)OCCO3)C1=O (configuration not stated)	-3%	30*	nt	-6%	72*	9%
CCOC(=O)N1CCN(C(=O)CCS(=O)(=O)c2ccc3c(c2)CC(C)N3C(=O)CC)CC1 (configuration not stated)	22µM*	-3	nt	11%	13	6%
CCc1ccc(NC(=S)N2CCN(C)CC2)cc1	-3%	25*	4%	-3%	61	0%
CN(C(=O)COC(=O)c1ccc(C(C)(C)C)cc1)C1CCS(=O)(=O)C1 (configuration not stated)	0%	nt	nt	-3%	nt	nt
CCCCNC(=O)Nc1ccccc1CC	8%	-1	0%	3%	-3	7%

Screening results as filed in PubChem BioAssay.
